# Results from PubChem BioAssay AID720716 (Broad Institute, 2013).
# Unmarked numbers belong to inactive results.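 Rule for the calls: active = compounds whose fitted half-maximal concentration is at most twice the top tested dose; inconclusive = flat curve with 30 to 70% signal loss, or poor fit; inactive = flat, opposite-direction or too weak compounds.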
# Experiment: inhibitors of control Renilla luciferase reporter, dose response, counter-screen for Shn3 3'UTR targeting project, Clone20-Shn3RL cells, dual-Glo, dry powder (AID 720716)
# Settings: 24 h; series mostly up to 35 µM; activity change, negative = inhibition: at the top concentration
row,Structure (SMILES),"activity change, negative = inhibition [%]"
1,COc1ccc(NS(=O)(=O)c2ccc(C(=O)N3CCCCCC3)cc2)cc1,-26.7
2,CC(=O)N1CCN(C(=O)CCc2cc(C(C)(C)C)c(O)c(C(C)(C)C)c2)CC1,0
3,CN(CC(=O)Nc1cccc(S(=O)(=O)N2CCOCC2)c1)CC(=O)Nc1ccc(Cl)c(C(F)(F)F)c1,0
4,Fc1ccc(-n2nnnc2-c2cnc(-c3cccs3)nc2C(F)(F)F)cc1,-12.5
5,CC(C)(C)NC(=O)CSc1nc2ccc(NC(=O)CSc3nnnn3Cc3ccccc3)cc2s1,0
6,CCCc1nnc(NC(=O)c2nc(S(=O)(=O)Cc3ccc(C)cc3)ncc2Cl)s1,-25
7,CCCOc1ccccc1C1CC(=O)Nc2cc3c(cc21)OCO3 (stereo unspecified),-33.3
8,CC(=O)Nc1cccc(NC(=O)CSc2ncc(-c3ccc(Cl)cc3)n2Cc2ccco2)c1,0
9,COc1ccc(Nc2nc(N3CCCCC3)c3ccccc3n2)cc1,0
10,CCOC(=O)c1ccc(NC(=O)Cn2ncc(Cl)c(Cl)c2=O)cc1,0
11,O=c1c2ccccc2nc2n1C(CSCc1ccc(Cl)cc1Cl)CS2 (stereo unspecified),-12.5
12,CCOC(=O)C1CCN(C(=O)c2ccc(OCC(=O)Nc3cccc(C(F)(F)F)c3)c(OC)c2)CC1,-12.5
13,Nc1nonc1C(=O)NCCNCc1cc(Br)ccc1OCc1ccc(F)cc1,-22.5
14,CN(C(=O)COc1ccccc1C(=O)NCCOc1ccccc1)c1ccccc1,-12.5
15,COc1ccccc1N1CCN(c2ncc(C(=O)N3CCN(c4cccc(Cl)c4)CC3)c3ccccc23)CC1,20
16,CC(C)[C@H](NC(=O)OC(C)(C)C)c1nnc(S(=O)(=O)Cc2c(F)cccc2Cl)o1,-25
